Rows were chosen to be rich in hits. Some 7.6% of all compounds tested hit in one or more screens of this group.
Cy5 interf NS3h – Cy5 fluorescence interference, HCV helicase counter-screen; Cy5-dT15 DNA with NS3h; actives lie on both sides; signal over control mean, under 1 quenches; fluorescence interference ratio at 100 µM; hit rate 6% among 16,000; AID 720488;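 active means compound fluorescence over control fluorescence at most 0.8, a quencher, or at least a set upper limit, an enhancer; inactive means ratio between 0.8 and the set upper limit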
HCV NS3h FP – blocks HCV NS3 helicase binding to DNA. NS3h Cy5-dT15 DNA binding, fluorescence polarization. inhibition, % at 100 µM. hit rate 1.6% among 16,000. AID 687043;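 active means inhibition above the average over every tested compound plus 3 SD, cut at about 40% in these data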
NS3h confirm – confirmation of hepatitis C virus NS3 helicase inhibitors. shares compounds with HCV NS3h FP. NS3h binding to Cy5-dT15 DNA, fluorescence polarization. inhibition, % at 100 µM. hit rate 20% among 240;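 active means percent inhibition of 50% or more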
SSB-DNA FP CB – E. coli SSB-DNA binding inhibition, NS3h counter-screen; shares compounds with HCV NS3h FP; E. coli SSB binding Cy5-dT15, fluorescence polarization; inhibition, % at 100 µM; hit rate 40% among 240;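 active means inhibition of at least 50%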;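 further: displacers lower Cy5 polarization so higher inhibition means more SSB displaced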
Target sequence (P0AGE0 whole entry, looked up): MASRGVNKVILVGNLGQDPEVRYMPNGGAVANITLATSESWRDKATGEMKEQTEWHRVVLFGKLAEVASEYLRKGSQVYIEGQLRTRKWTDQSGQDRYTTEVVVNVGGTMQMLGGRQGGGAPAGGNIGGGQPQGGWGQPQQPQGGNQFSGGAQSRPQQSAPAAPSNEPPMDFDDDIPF
Cy5 SSB fluor CB – Cy5 fluorescence interference in NS3h counter-screen; shares compounds with HCV NS3h FP; Cy5-dT15/E. coli SSB fluorescence interference; actives lie on both sides; fluorescence interference ratio at 100 µM; hit rate 8% among 240; AID 720487;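 active means fluorescence interference ratio at or above 1.2, signal boosting, or at or below 0.8, signal quenching; inactive means ratio between 0.8 and 1.2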;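 further: ratio of compound well signal to mean negative control signal so 1 means no effect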
Cy5 interf conf – Cy5 fluorescence interference, confirmation counter-screen; shares compounds with HCV NS3h FP; Cy5-dT15 DNA/NS3h fluorescence interference counterscreen; fluorescence interference ratio at 100 µM, hits read low; hit rate 44% among 240; AID 720489;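 active means fluorescence interference ratio at or below 0.8 quencher or at or above a set limitenhancer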;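 further: ratio of compound fluorescence to mean of negative controls so 1 means no interference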
The depositor's hits bear a star.

SMILES	Cy5 interf NS3h	HCV NS3h FP	others
O=C(NC(=S)N1CCOCC1)c1ccccc1	0.4*	110*	NS3h confirm=0;SSB-DNA FP CB=-7;Cy5 SSB fluor CB=0.98;Cy5 interf conf=0.97
O=[N+]([O-])c1ccc(Cl)c(N2CCCC2)c1	1	9
COc1ccc(/C=C2\SC(=S)N(C(C)C(=O)O)C2=O)c(OC)c1 (stereo not drawn)	1	4
Cc1ccsc1/C=C1\SC(=S)N(C2CCS(=O)(=O)C2)C1=O (stereo not drawn)	1.3*	68*	NS3h confirm=4;SSB-DNA FP CB=17;Cy5 SSB fluor CB=0.91;Cy5 interf conf=0.72*
COc1ccc(NC(=O)CSc2ccccn2)cc1	1	-14
COc1ccc(C(=O)N2CCN(S(C)(=O)=O)CC2)cc1	1.1	-2
CC(=O)Oc1cccc(N2C(=O)c3ccc(C(=O)c4ccc5c(c4)C(=O)N(c4cccc(OC(C)=O)c4)C5=O)cc3C2=O)c1	0.99	41*	NS3h confirm=2;SSB-DNA FP CB=11;Cy5 SSB fluor CB=0.98;Cy5 interf conf=0.91
Cc1cc(-n2c(C)cc(C=O)c2C)cc(C)c1Br	0.92	5
CCCCCCCc1nc2ccccc2[nH]1	0.91	-2
CCN(CC)c1ccc(/C=C2\C(=O)NC(=O)N(Cc3ccccc3)C2=O)c(OC)c1	3*	79*	NS3h confirm=36;SSB-DNA FP CB=48;Cy5 SSB fluor CB=2.2*;Cy5 interf conf=1.7*
CN(C1=NC(=O)/C(=C\C=C\c2ccccc2)S1)c1ccc(O)cc1	0.97	52*	NS3h confirm=21;SSB-DNA FP CB=2;Cy5 SSB fluor CB=0.93;Cy5 interf conf=0.69*
CN1C=C(C(F)(F)F)C=C/C1=C(/C#N)c1nc2ccccc2s1	1.1	40	NS3h confirm=0;SSB-DNA FP CB=9;Cy5 SSB fluor CB=0.9;Cy5 interf conf=0.71*
CC(=O)Nc1cc(-c2ccc(C)cc2)[nH]n1	1	3
N/C(=N\OCC(=O)Nc1ccc(F)cc1)c1nonc1N	1	0
CC1(C)OC2OC(COCc3ccccc3)C3OC(C)(C)OC3C2O1 (stereo not drawn)	0.99	6
COc1ccc(OC)c(-c2nc(-c3ccccc3)c(-c3cccs3)[nH]2)c1	0.92	10
O=C1/C(=C\c2ccc([N+](=O)[O-])cc2)SC(=S)N1c1cccc(C(F)(F)F)c1	1.1	-4
O=C1c2ccccc2-c2onc3ccc(N4CCCCC4)c1c23	1.1	52*	NS3h confirm=25;SSB-DNA FP CB=71*;Cy5 SSB fluor CB=1.2*;Cy5 interf conf=0.79*
Cc1ccc([N+](=O)[O-])cc1N1C(=O)C=CC1=O	1.1	87*	NS3h confirm=44;SSB-DNA FP CB=-3;Cy5 SSB fluor CB=0.94;Cy5 interf conf=0.76*
COc1ccc(CNC(=O)N2CCOCC2)cc1	1.1	10
COc1ccc(C(=O)c2coc3ccc(O)cc23)cc1	1	16
Cc1ccc(N2C(=O)CC(N3CCCN(C)CC3)C2=O)cc1 (stereo not drawn)	1	3
CCCOC(=O)c1cccc(NC(=O)/C=C/c2ccc(Cl)cc2)c1	1	6
O=C(Nc1ccc(N2CCOCC2)cc1)c1ccc2c(c1)OCCO2	1	-4
Cc1cccc(C)c1NC(=O)CSCC(=O)Nc1ccc2ccccc2c1	0.94	2
SMILES	Cy5 interf NS3h	HCV NS3h FP	others
O=C1NC(=S)N/C1=C/c1ccc(OCc2cccc(C(=O)O)c2)cc1	1.1	62*	NS3h confirm=20;SSB-DNA FP CB=28;Cy5 SSB fluor CB=0.99;Cy5 interf conf=0.77*
CCSc1nnc(NC(=O)c2ccc(Br)o2)s1	0.77*	10
COc1ccc(CNC(=O)C(=O)Nc2ccc(Br)cc2)cc1	1.1	15
COc1ccc(N(CC(=O)NCCc2ccccc2)S(C)(=O)=O)c(OC)c1	1.1	7
COc1cccc(/C=C2/C(=O)NC(=O)N(c3cc(C)cc(C)c3)C2=O)c1O	1.1	16
COc1cccc(-n2c(O)c(C3=c4ccccc4=NC3=O)sc2=S)c1	1	12
O=C1NC(=S)N(c2ccc(Cl)cc2)C(=O)/C1=C\c1ccc(-c2cccc(C(=O)O)c2)o1	1	72*	NS3h confirm=57*;SSB-DNA FP CB=98*;Cy5 SSB fluor CB=0.92;Cy5 interf conf=0.91
CC(C)CNC(=O)/C(=C/c1ccc(F)cc1)NC(=O)c1ccccc1	0.95	12
COc1ccc(-n2nnnc2C(=Cc2ccc(N(C)C)cc2)c2nnnn2-c2ccc(OC)cc2)cc1	1	11
COc1cc(/C=N\N2C(=O)CSC2=S)ccc1OCCOc1cc(C)ccc1C(C)C	1.2*	6
Cc1ccccc1N1C(=O)NC(=O)/C(=C\c2ccc(OCc3cccc(C(=O)O)c3)cc2)C1=O	1.1	42*	NS3h confirm=21;SSB-DNA FP CB=68*;Cy5 SSB fluor CB=0.91;Cy5 interf conf=0.8*
CSc1ccc(CN2CCN(S(C)(=O)=O)CC2)cc1	1	0
CC(=O)c1cccc(NC(=O)Cn2cnc([N+](=O)[O-])n2)c1	1	4
O=C(/C=C/c1ccc(-c2cccc(Cl)c2Cl)o1)c1ccco1	1.1	10
O=C1/C(=C\c2ccc(-c3ccccc3Cl)o2)SC(=S)N1C1CCS(=O)(=O)C1 (stereo not drawn)	1	6
O=C(CCCN1C(=O)/C(=C\c2cccs2)SC1=S)Nc1ccccc1O	0.97	8
CC1=NN(C(=O)c2cccc(Cl)c2)C(O)(c2ccc(Cl)cc2)C1 (stereo not drawn)	0.88	5
CCOC(=O)c1c(C)nc2n(/N=C\c3ccccc3[N+](=O)[O-])c3ccccc3n12	1.1	-1
COc1ccc(-c2cc(=O)n3[nH]c(-c4ccc(C)cc4)c(C)c3n2)cc1	1.1	2
CN1C(=O)C(=Cc2c(Cl)cccc2Cl)C(=O)N(C)C1=O	0.99	42*	NS3h confirm=31;SSB-DNA FP CB=16;Cy5 SSB fluor CB=0.97;Cy5 interf conf=0.9
CC(=O)Nc1ccc(Oc2ccccc2)cc1	0.83	10
COc1ccc(C2C(=C(O)c3ccc(Cl)cc3)C(=O)C(=O)N2CCCC(=O)O)cc1 (stereo not drawn)	0.15*	-44
CCOc1ccc(/C=N/NC(=O)c2cncc(Br)c2)cc1	0.8*	58*	NS3h confirm=2;SSB-DNA FP CB=5;Cy5 SSB fluor CB=0.96;Cy5 interf conf=0.95
CN(C1=NS(=O)(=O)c2cc([N+](=O)[O-])ccc21)c1ccccc1	0.89	-2
N=C1S/C(=C\c2ccc(-c3cccc(C(=O)O)c3)o2)C(=O)N1c1ccc2c(c1)OCO2	0.81	71*	NS3h confirm=20;SSB-DNA FP CB=107*;Cy5 SSB fluor CB=0.82;Cy5 interf conf=0.92
SMILES	Cy5 interf NS3h	HCV NS3h FP	others
CC1=NN(C(=S)c2ccccc2)C(C)(O)C1 (stereo not drawn)	0.94	-9
Cc1cc(C)cc(N2C(=O)/C(=C/c3ccc(O)c(Cl)c3)C(=O)NC2=S)c1	0.96	25
Oc1ccc(Br)cc1CN1CCN(Cc2cccc3ccccc23)CC1	0.93	-8
CCN(CC)c1ccc(/C=C/c2[nH]c(=O)[nH]c(=O)c2[N+](=O)[O-])c(OC)c1	0.92	54*	NS3h confirm=9;SSB-DNA FP CB=19;Cy5 SSB fluor CB=0.87;Cy5 interf conf=0.87
O=C(O)c1ccc(NC(=O)c2ccc(Cl)c([N+](=O)[O-])c2)cc1	0.9	10
Cc1ccc(/C=C2/NC(=S)NC2=O)s1	1.1	20
CCc1ccccc1NC(=O)c1cc2n(n1)C(C(F)(F)F)CC(c1ccccc1)N2 (stereo not drawn)	1	6
COc1ccc2c(c1)CC/C2=N/OC(=O)c1cccc2ccccc12	1.1	21
C=CCOc1ccccc1/C=C1/C(=O)ON=C1c1ccc(Cl)cc1	1	53*	NS3h confirm=34;SSB-DNA FP CB=20;Cy5 SSB fluor CB=0.93;Cy5 interf conf=0.86
CCOC(=O)/C(C#N)=C\c1cccc([N+](=O)[O-])c1	0.93	-2
CCc1ccc(/C=C2\C(=O)NN(c3ccccc3)C2=O)cc1	1	22

Screening results: PubChem, Milwaukee Institute for Drug Discovery
